Test results published in PubChem BioAssay (EPA / NIEHS).
Inconclusive results are not listed. The source made the active and inactive calls. How the source made its calls: active means hit-call score of the fitted dose curve at least 0.9, where 1 is the maximum; inconclusive means response in the unintended direction; inactive means score below 0.9.

Target: Cellular tumor antigen p53 (Homo sapiens) (UniProt P04637)
Assay: TOX21_p53_BLA_p4_ratio: Tox21 HCT-116 p53 Agonism Beta-lactamase Assay, Ratio, Phase 4 (AID 2283601)
Excerpt: TOX21_p53_BLA_p4 is a cell-based, single-readout assay that uses HCT116, a human intestinal cell line, […] in a 1536-well plate.TOX21_p53_BLA_p4_ratio is an assay readout measuring reporter gene via receptor activity and designed using inducible reporter (beta lactamase induction) detected with GAL4 b-lactamase reporter gene. The signal is derived from the ratio of cleaved (ch2) to uncleaved (ch1)reporter gene substrate used as the measure of target activity.Data from the assay component TOX21_p53_BLA_p4_ratio was analyzed into 1 assay endpoint. This assay endpoint, TOX21_p53_BLA_p4_ratio, was analyzed in the positive analysis fitting direction relative to DMSO as the negative control and baseline of activity. Using a type of inducible reporter, gain-of-signal activity can be used to understand changes in the reporter gene as they relate to the gene TP53. Furthermore, this assay endpoint can be referred to as a primary readout, because this assay has produced multiple assay endpoints where this ratio serves a reporter gene function to understand target activity. To generalize the intended target to other relatable targets, this assay endpoint is annotated to the DNA binding intended target family, where the subfamily is tumor suppressor.
Thawing Method: Place 14 mL of pre-warmed thaw medium into a 15 mL of conical tub. Remove the vial of cells to be thawed from liquid nitrogen and thaw rapidly by placing at 37C in a water bath with gentle agitation for 1-2 minutes. Decontaminate the vial by wiping with 70% ethanol before opening in a biological safety cabinet. Transfer the vial contents drop-wise into 14 mL of thaw medium in a sterile 15-mL conical tub. Centrifuge cells at 900 rpm for 4 minutes and resuspend in thaw medium. Transfer contents to the T75 tissue culture flask containing Thaw Medium and place flask in a humidified 37C/5% CO2 incubator. Switch to growth medium at first passage.Propagation Method: Aspirate medium, rinse once in DPBS, add 0.25% Trypsin/EDTA and swirl to coat the cell evenly. Add an equal volume of Growth Medium to inactivate Trypsin after 2-3 minutes incubation at 37C. Centrifuge cells at 900 rpm for 4 minutes and resuspend in growth medium. Cell should be passage or fed at least twice a week.Assay Protocol: Harvest cells from culture in growth medium and resuspend in assay medium. 2.2 Dispense 4000 cells/5 uL/well into 1536-well black/clear bottom plates using a Multidrop dispenser. After the cells were incubated at 37C for 5 hours, 23 nL of compounds dissolved in DMSO were transferred to the assay plate by a PinTool resulting in a 217-fold dilution. Incubate the plates for 16 hours at 37C, 5% CO2. Add 1 uL of 6X LiveBLAzer FRET B/G (CCF4-AM) Substrate Mixture to each well using a BioRAPTR dispenser and incubate the plates at room temperature for 2 hours. Measure fluorescence intensity at 460 and 530 nm emission and 405 nm excitation by an Envision detector. Data is expressed as the ratio of 460nm/530nm emissions. Add 4 uL of Cell-titer Glo to each well using BioRAPTR and incubate the plates at room temperature for 2 hours. Measure fluorescence intensity by a VewLux plate reader.

Cellular tumor antigen p53 (Homo sapiens), sequence (P04637 whole entry, looked up): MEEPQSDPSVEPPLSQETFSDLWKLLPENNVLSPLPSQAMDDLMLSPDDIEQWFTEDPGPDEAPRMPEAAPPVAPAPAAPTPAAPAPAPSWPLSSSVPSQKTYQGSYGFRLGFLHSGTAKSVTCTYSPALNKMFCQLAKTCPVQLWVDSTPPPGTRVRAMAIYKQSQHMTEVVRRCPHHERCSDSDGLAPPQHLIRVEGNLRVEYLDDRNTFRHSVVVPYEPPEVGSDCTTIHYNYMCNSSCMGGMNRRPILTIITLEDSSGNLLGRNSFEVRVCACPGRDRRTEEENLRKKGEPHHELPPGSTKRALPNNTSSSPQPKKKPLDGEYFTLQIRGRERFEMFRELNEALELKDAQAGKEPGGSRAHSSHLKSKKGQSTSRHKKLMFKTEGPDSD

| SMILES | outcome | AC50 |
| --- | --- | --- |
| CCCCCCCCCCCCCCCCCl | inactive | – |
| COc1cc(C(=O)NCCCCCC(=O)O)cc(OC)c1OC | inactive | – |
| C=CCOC(=O)CCCCCCCC | inactive | – |
| c1cnc2cc3c(cc2n1)[C@@H]1CNC[C@H]3C1 | inactive | – |
| CS(=O)(=O)CCNCc1ccc(-c2ccc3ncnc(Nc4ccc(OCc5cccc(F)c5)c(Cl)c4)c3c2)o1 | inactive | – |
| COCc1ccc(COC)cc1 | inactive | – |
| O=C(O)[C@H](O)c1ccccc1 | inactive | – |
| CN1CCN(CCC(=O)N2c3ccccc3Sc3ccc(C(F)(F)F)cc32)CC1 | inactive | – |
| O=C(c1ccc(F)cc1)C1CCN(CCn2c(=S)[nH]c3ccccc3c2=O)CC1 | inactive | – |
| CC1(C)S[C@@H]2[C@H](NC(=O)[C@@H](NC(=O)N3CCNC3=O)c3ccccc3)C(=O)N2[C@H]1C(=O)O | inactive | – |
| ClC/C=C\CCl | inactive | – |
| Cc1cc(N)no1 | inactive | – |
| CC(=O)Nc1cccc(N)c1 | – | 79.2 µM (active) |
| CCOC(=O)C(C)(C)C | inactive | – |
| CCC=C1OC(=O)c2ccccc21 | inactive | – |
| CC1CCCCN1CCCOC(=O)c1ccccc1 (stereo not given) | inactive | – |
| O=C1NCCN1CCO | inactive | – |
| ClCCl | inactive | – |
| C=CC(=O)[O-].C=CC(=O)[O-].[Zn+2] | inactive | – |
| CCCCCCCCCCCCCCCCN(C)C | inactive | – |

| SMILES | outcome | AC50 |
| --- | --- | --- |
| Cc1ccc(NC(N)=O)cc1 | inactive | – |
| C[C@@H](O)[C@H]1C(=O)N2C(C(=O)O)=C([C@H]3CCCO3)S[C@H]12 | inactive | – |
| CN1C(=O)c2ccc([N+](=O)[O-])cc2C1=O | inactive | – |
| CC(=O)c1ccc2ccc3ccccc3c2c1 | – | 78.9 µM (active) |
| CN1c2c(nc(N)[nH]c2=O)NCC1CNc1ccc(C(=O)NC(CCC(=O)O)C(=O)O)cc1 (stereo not given) | inactive | – |
| CN1C[C@H]2c3ccccc3Oc3ccc(Cl)cc3[C@@H]2C1 | inactive | – |
| C/C(=C\C(=O)OCCCCCCCCC(=O)O)C[C@@H]1OC[C@H](C[C@@H]2O[C@H]2[C@@H](C)[C@H](C)O)[C@@H](O)[C@H]1O | inactive | – |
| CC(C)NC[C@@H](O)COc1cccc2ccccc12 | inactive | – |
| NC(=O)Oc1ccc(Cc2ccccc2)cc1 | inactive | – |
| CCCC(C)CO (stereo not given) | inactive | – |
| NS(=O)(=O)c1cc2c(cc1Cl)NC(C(Cl)Cl)NS2(=O)=O (stereo not given) | inactive | – |
| CCCCCCCCCCCCCCCC/C=C/C1CC(=O)OC1=O (stereo not given) | inactive | – |
| CCCC(=O)C(=O)O | inactive | – |
| C=CC(=O)OCCOCCOCCOCCOC(=O)C=C | inactive | – |
| CN(CC(=O)N1CCOCC1)Cc1c(Cl)cccc1NC(=O)c1ccccc1 | inactive | – |
| NC(=O)N1c2ccccc2CC(=O)c2ccccc21 | inactive | – |
| CCCCC/C=C\C/C=C\CCCCCCCC(=O)NC(C)c1ccccc1 (stereo not given) | inactive | – |
| O=C(Nc1cccc(C2=NCCN2)c1)Nc1cccc(C2=NCCN2)c1 | inactive | – |
| CC(=O)CC(=O)Nc1ccc(S(=O)(=O)O)cc1 | inactive | – |
| CC(C)C(=O)c1c(C(C)C)nn2ccccc12 | inactive | – |
